Measured values published in paper PMC8384837, “Expanding the binding specificity for RNA recognition by a PUF domain”.
Changes are numbered by the printed parent chain.

Columns and labels:
Experiment in all cases: yeast three-hybrid, YBZ-1, SC-Leu-His + 0.5 mM 3-AT, 4 days
Settings in all cases: tags: N-Gal4 AD-HA kept; label: inside an RPR1-promoter hybrid RNA with tandem MS2 sites; ssRNA
[1] = target: PUM1 PUF domain R1-RRM (Homo sapiens, UniProt Q14671 828-1176, S863R;Q867M)
In short: (§1)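 The interaction score is the log change in how often each variant appears, from input to selection. Frequencies came from PCR-amplified, Illumina-sequenced repeat regions of Pumilio-1 PUF domain libraries grown in strain YBZ-1 (LexA–MS2 coat fusion, HIS3 reporter) alongside matching RNA elements. Input plates were SC-Leu and selection plates were SC-Leu-His + 0.5 mM 3-AT, each for four days, and the log2 calculation used a pseudocount of 1 where a variant was absent.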

[2] = target: PUM1 PUF domain R7-RCN (Homo sapiens, UniProt Q14671 828-1176, S1079R;N1080C;E1083N)
In short: as §1

[3] = target: T1, PUM1 PUF domain R6-TFM (Homo sapiens, UniProt Q14671 828-1176, N1043T;Y1044F;Q1047M)
T1 sequence: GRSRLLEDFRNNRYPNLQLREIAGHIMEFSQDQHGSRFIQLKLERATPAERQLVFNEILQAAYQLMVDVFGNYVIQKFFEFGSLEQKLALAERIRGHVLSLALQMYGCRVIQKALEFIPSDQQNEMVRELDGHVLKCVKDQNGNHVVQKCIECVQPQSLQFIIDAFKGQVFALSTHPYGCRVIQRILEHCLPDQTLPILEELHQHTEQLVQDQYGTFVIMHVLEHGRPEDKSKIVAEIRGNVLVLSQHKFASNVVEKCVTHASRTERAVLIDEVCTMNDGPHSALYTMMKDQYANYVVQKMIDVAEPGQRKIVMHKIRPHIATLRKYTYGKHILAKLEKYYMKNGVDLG
In short: as §1

[4] = target: T2, PUM1 PUF domain R6-VWG (Homo sapiens, UniProt Q14671 828-1176, N1043V;Y1044W;Q1047G)
T2 sequence: T1 sequence with T216V, F217W, M220G
In short: as §1

[5] = target: T3, PUM1 PUF domain R6-DWI (Homo sapiens, UniProt Q14671 828-1176, N1043D;Y1044W;Q1047I)
T3 sequence: T1 sequence with T216D, F217W, M220I
In short: as §1

[6] = target: T4, PUM1 PUF domain R6-VFG (Homo sapiens, UniProt Q14671 828-1176, N1043V;Y1044F;Q1047G)
T4 sequence: T1 sequence with T216V, M220G
In short: as §1

[7] = target: PUM1 PUF domain R3-RVM (Homo sapiens, UniProt Q14671 828-1176, C935R;R936V;Q939M)
In short: as §1

[8] = target: PUM1 PUF domain R3-QPR (Homo sapiens, UniProt Q14671 828-1176, C935Q;R936P;Q939R)
In short: as §1

[9] = target: PUM1 PUF domain R3-WWQ (Homo sapiens, UniProt Q14671 828-1176, C935W;R936W)
In short: as §1

[10] = target: PUM1 PUF domain R3-RTS (Homo sapiens, UniProt Q14671 828-1176, C935R;R936T;Q939S)
In short: as §1

[11] = target: PUM1 PUF domain R5-NSR (Homo sapiens, UniProt Q14671 828-1176, C1007N;R1008S;Q1011R)
In short: as §1

[12] = target: PUM1 PUF domain R5-RHR (Homo sapiens, UniProt Q14671 828-1176, C1007R;R1008H;Q1011R)
In short: as §1

[13] = target: PUM1 PUF domain R4-SFP (Homo sapiens, UniProt Q14671 828-1176, N971S;H972F;Q975P)
In short: as §1

[14] = target: PUM1 PUF domain R4-CNG (Homo sapiens, UniProt Q14671 828-1176, N971C;H972N;Q975G)
In short: as §1

[15] = target: PUM1 PUF domain R8-SWF (Homo sapiens, UniProt Q14671 828-1176, N1122S;Y1123W;Q1126F)
In short: as §1

[16] = target: PUM1 PUF domain R4-CRR (Homo sapiens, UniProt Q14671 828-1176, N971C;H972R;Q975R)
In short: as §1

[17] = target: PUM1 PUF domain R3-GWM (Homo sapiens, UniProt Q14671 828-1176, C935G;R936W;Q939M)
In short: as §1

[18] = target: PUM1 PUF domain R5-SIC (Homo sapiens, UniProt Q14671 828-1176, C1007S;R1008I;Q1011C)
In short: as §1

[19] = target: PUM1 PUF domain R5-IRP (Homo sapiens, UniProt Q14671 828-1176, C1007I;Q1011P)
In short: as §1

[20] = target: PUM1 PUF domain R3-YSG (Homo sapiens, UniProt Q14671 828-1176, C935Y;R936S;Q939G)
In short: as §1

In the case of “GGCUAGAACUAGUGGAUCCCCCGGCGCCCGGCGGCUCGAGCCCGGGUAAGUGUAAAUCGUCUGCAUGCCGCCGGGCGCCAUGCCUGCAGGUCGACUCUAGAAAACAUG”, the binding signal [1] is reported as 2.95 log2 enrichment (interaction score).

“GGCUAGAACUAGUGGAUCCCCCGGCGCCCGGCGGCUCGAGCCCGGGUAAGUCUAAAUAGUCUGCAUGCCGCCGGGCGCCAUGCCUGCAGGUCGACUCUAGAAAACAUG” was tested, and the binding signal [2] was 2.67 log2 enrichment (interaction score).

With “GGCUAGAACUAGUGGAUCCCCCGGCGCCCGGCGGCUCGAGCCCGGGUAAGUGUAAAUUGUCUGCAUGCCGCCGGGCGCCAUGCCUGCAGGUCGACUCUAGAAAACAUG” the binding signal [1] was 1.41 log2 enrichment (interaction score).

For “GGCUAGAACUAGUGGAUCCCCCGGCGCCCGGCGGCUCGAGCCCGGGUAAGUGAAAAUAGUCUGCAUGCCGCCGGGCGCCAUGCCUGCAGGUCGACUCUAGAAAACAUG”, the binding signal [3] was 2.84 log2 enrichment (interaction score), the binding signal [4] was 6.85 log2 enrichment (interaction score) and the binding signal [5] was 2.33 log2 enrichment (interaction score). For the same sequence, the binding signal [6] was 7.53 log2 enrichment (interaction score).

In the case of “GGCUAGAACUAGUGGAUCCCCCGGCGCCCGGCGGCUCGAGCCCGGGUAAGUGUAAUUAGUCUGCAUGCCGCCGGGCGCCAUGCCUGCAGGUCGACUCUAGAAAACAUG”, the binding signal [7] is reported as 2.43 log2 enrichment (interaction score), the binding signal [8] is reported as 5.15 log2 enrichment (interaction score) and the binding signal [9] is reported as 2.48 log2 enrichment (interaction score). The binding signal [10] was 3.18 log2 enrichment (interaction score).

For “GGCUAGAACUAGUGGAUCCCCCGGCGCCCGGCGGCUCGAGCCCGGGUAAGUGUUAAUAGUCUGCAUGCCGCCGGGCGCCAUGCCUGCAGGUCGACUCUAGAAAACAUG”, the binding signal [11] was 4.06 log2 enrichment (interaction score) and the binding signal [12] was 4.52 log2 enrichment (interaction score).

“GGCUAGAACUAGUGGAUCCCCCGGCGCCCGGCGGCUCGAGCCCGGGUAAGUGUAUAUAGUCUGCAUGCCGCCGGGCGCCAUGCCUGCAGGUCGACUCUAGAAAACAUG” was tested, and the binding signal [13] was 7.15 log2 enrichment (interaction score) and the binding signal [14] was 4.94 log2 enrichment (interaction score).

With “GGCUAGAACUAGUGGAUCCCCCGGCGCCCGGCGGCUCGAGCCCGGGUAAGCGUAAAUAGUCUGCAUGCCGCCGGGCGCCAUGCCUGCAGGUCGACUCUAGAAAACAUG” the binding signal [15] was 1.73 log2 enrichment (interaction score).

With “GGCUAGAACUAGUGGAUCCCCCGGCGCCCGGCGGCUCGAGCCCGGGUAAGUGUACAUAGUCUGCAUGCCGCCGGGCGCCAUGCCUGCAGGUCGACUCUAGAAAACAUG” the binding signal [13] was 6.2 log2 enrichment (interaction score), the binding signal [16] was 3.13 log2 enrichment (interaction score) and the binding signal [14] was 2.39 log2 enrichment (interaction score).

In the case of “GGCUAGAACUAGUGGAUCCCCCGGCGCCCGGCGGCUCGAGCCCGGGUAAGUGUAAAUAGUCUGCAUGCCGCCGGGCGCCAUGCCUGCAGGUCGACUCUAGAAAACAUG”, the binding signal [17] is reported as 2.49 log2 enrichment (interaction score), the binding signal [15] is reported as 2.33 log2 enrichment (interaction score) and the binding signal [18] is reported as 3.43 log2 enrichment (interaction score). The binding signal [4] was 2.67 log2 enrichment (interaction score), the binding signal [14] was 2.92 log2 enrichment (interaction score) and the binding signal [19] was 2.35 log2 enrichment (interaction score). For the same sequence, the binding signal [6] was 3.57 log2 enrichment (interaction score) and the binding signal [12] was 1.95 log2 enrichment (interaction score).

For “GGCUAGAACUAGUGGAUCCCCCGGCGCCCGGCGGCUCGAGCCCGGGUAAGUGUAAGUAGUCUGCAUGCCGCCGGGCGCCAUGCCUGCAGGUCGACUCUAGAAAACAUG”, the binding signal [17] was 1.14 log2 enrichment (interaction score), the binding signal [9] was 5.35 log2 enrichment (interaction score) and the binding signal [20] was 2.43 log2 enrichment (interaction score).

For “GGCUAGAACUAGUGGAUCCCCCGGCGCCCGGCGGCUCGAGCCCGGGUAAGUGUCAAUAGUCUGCAUGCCGCCGGGCGCCAUGCCUGCAGGUCGACUCUAGAAAACAUG”, the binding signal [11] was 4.06 log2 enrichment (interaction score).
